Source: PubChem BioAssay AID1745849 (National Center for Advancing Translational Sciences (NCATS), 2022)
Out of some 2,100 compounds screened, about 320 (15%) were called active. Another 52% or so got no clear call; they are omitted. The list shows a part of the results. A number with no mark means an inactive call. Calls follow the shape of the dose curve; as a rule, active = well fitted cell-killing curve with a large enough effect; inconclusive = small, poorly fitted or top-dose-only effect, or effect the other way; inactive = flat fitted curve, though single readings scatter.

Test: Viability Counterscreen for CMV-Luciferase Assay of Inhibitors of ATXN expression; also: nearly all actives have a fitted effect of over 55% in size
Details: HEK-293 CMV-luciferase cells viability, protease fluorescence, 24 h; activity change, negative = cytotoxicity: at the top concentration
How it was run: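 Dosing on CMV-luciferase HEK-293 cells for 24 hr, 37 °C. Luminescence read with SteadyGlo; cytotoxicity measured first as Gly-Phe-AFC protease fluorescence, 25 uM final substrate, 30 min.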
% is scaled to controls: 0 for no effect and ±100 for the full control effect; potency is read from the fitted curve at half-maximal effect.

Row | SMILES | activity change, negative = cytotoxicity | Potency
1 | CCCC(=O)NC(c1ccc(C(C)C)cc1)c1ccc2cccnc2c1O (configuration not stated) | -20.8% | –
2 | COC(=O)C1=C(C)N(c2ccc(Cl)c(Cl)c2)C(=O)C1 | -5.92% | –
3 | O=C(CSC1=NNC(c2ccccn2)S1)Nc1ccc(C(F)(F)F)cc1 (configuration not stated) | – | 14.1 µM (active)
4 | OC(c1ccccc1)(c1nc(-c2cc3ccccc3o2)cs1)C(F)(F)F (configuration not stated) | 16.3% [at 57.5 µM] | –
5 | Cc1ccc(C)c(N2CCN(C(=O)CCCCCn3c(=S)[nH]c4ccc(N5CCOCC5)cc4c3=O)CC2)c1 | -23.9% | –
6 | CCCC(=O)NC(c1ccc(OC)cc1)c1c(O)ccc2ccccc12 (configuration not stated) | – | 10 µM (active)
7 | Cc1ccc(C(=O)N2CCN(c3ccc(NC(=S)NC(=O)c4cccs4)cc3)CC2)cc1 | 12.1% | –
8 | N#C/C(=C\c1cccc([N+](=O)[O-])c1)C(=O)NCc1ccc(Cl)cc1 | – | 3.55 µM (active)
9 | Cc1ccc(OCC(O)Cn2c(=N)n(CCN3CCCCC3)c3ccccc32)cc1 (configuration not stated) | -17.3% [at 57.5 µM] | –
10 | CCOc1ccc(CCNC(=O)c2ccc(OCc3c(C)noc3C)cc2)cc1OCC | 20.1% | –
11 | Cc1ccc(NC(=O)CCC(=O)c2cc(C)sc2C)nc1 | -25.1% [at 57.5 µM] | –
12 | CCN(CC)CCCNc1nc2ccccc2c2nc(-c3ccncc3)nn12 | – | 15.8 µM (active)
13 | C/C(=N\NC(=O)C12CCC(C)(C(=O)O1)C2(C)C)c1ccccc1O (configuration not stated) | -20.4% | –
14 | Cc1ccc(NC(=O)CSc2ccc(Br)cc2)cc1S(=O)(=O)N1CCOCC1 | -20.3% [at 57.5 µM] | –
15 | COc1ccc(C(=O)NNC(=S)NC(=O)C(C)(C)C)cc1 | – | 25.1 µM (active)
16 | O=C(CCCN1CCc2[nH]c3ccc(F)cc3c2C1)c1ccc(F)cc1 | -27.3% [at 57.5 µM] | –
17 | Cc1ccc(NC(=O)/C=C/c2ccc([N+](=O)[O-])s2)c(C)c1 | 10.5% | –
18 | Cc1cc(C)nc(/N=C(\N)Nc2ccc(C(C)C)cc2)n1 | -6.78% | –
19 | Cc1cccc2c1-c1sc(C(=O)Nc3ccccc3N3CCN(C)CC3)cc1CO2 | – | 22.4 µM (active)
20 | NC(=O)CC(NC(=O)Cc1ccc(Br)cc1)c1ccc(NC2CCCC2)c([N+](=O)[O-])c1 (configuration not stated) | – | 3.16 µM (active)
21 | CN1CCN(c2nc(Nc3ccc(F)cc3)nc(Nc3ccc(F)cc3)n2)CC1 | 20.3% [at 57.5 µM] | –
22 | COc1ccccc1-n1c(-c2ccccc2)c[n+]2c1CCc1ccccc1-2 | – | 10 µM (active)
23 | Cc1cc(C)c(C(=O)/C=C/c2ccc(C(C)C)cc2)c(=O)[nH]1 | – | 17.8 µM (active)
24 | Cn1nccc1C(=O)N1CCCC(C(=O)c2cccc3ccccc23)C1 (configuration not stated) | -25.3% [at 57.5 µM] | –
25 | COc1ccc(-c2csc3ncnc(Sc4nnnn4C)c23)cc1 | -27.4% | –
26 | NC(N)=N/N=C/c1ccc2cccc(OCc3ccccc3)c2n1 | – | 14.1 µM (active)

Row | SMILES | activity change, negative = cytotoxicity | Potency
27 | C=CCNc1oc(-c2ccc(Cl)cc2)nc1C#N | 15.1% [at 57.5 µM] | –
28 | O=C(CNS(=O)(=O)c1ccc([N+](=O)[O-])cc1)N/N=C/c1ccc(O)cc1O | -26.6% | –
29 | Cc1ccc2c(Cl)cc(Cl)c(O)c2n1 | -19.2% [at 57.5 µM] | –
30 | Cc1csc(NC(=O)COCC(=O)O)c1-c1nc2ccccc2s1 | -22.3% [at 57.5 µM] | –
31 | COc1ccc(-c2n(CC(=O)OC3CC(C)CCC3C(C)C)c3ccccc3[n+]2C)cc1 (configuration not stated) | – | 7.94 µM (active)
32 | O=C(Oc1c(CN2CCOCC2)cc(Cl)c2cccnc12)c1ccccc1 | -15.7% | –
33 | CCOC(=O)c1cnc(-n2nc(C)cc2C)nc1NNc1cc(C)nc(-c2ccccc2)n1 | – | 8.91 µM (active)
34 | CCOC(=O)N1CCN(Cc2cc(Cl)c3cccnc3c2O)CC1 | -27.9% | –
35 | O=C(Nc1cccc(S(=O)(=O)N2CCOCC2)c1)c1ccc2c(=O)n3c(nc2c1)CCCCC3 | -20.1% | –
36 | O=C(CC1Sc2ccccc2NC1=O)NNc1cccc(Cl)c1Cl (configuration not stated) | -5.55% | –
37 | CC(C)(C)S(=O)(=O)/C(C#N)=N/Nc1ccc(Cl)cc1 | – | 25.1 µM (active)
38 | COC(=O)c1ccccc1S(=O)(=O)NNC(=O)Nc1ccccc1 | 7.74% | –
39 | O=C(N/N=C/c1cc(Br)ccc1O)c1ccncc1 | -12.8% | –
40 | c1ccc(Cn2c(-c3ccccc3)c[n+]3c2SCCC3)cc1 | 6.56% [at 57.5 µM] | –
41 | COc1cccc(C(=O)NC2CC3CCCC(C2)N3CC(=O)Nc2ccccc2C(F)(F)F)c1 (configuration not stated) | -15.7% [at 57.5 µM] | –
42 | O=C1C=Cc2cccc3ccc(O)c1c23 | -11.2% | –
43 | COC(=O)C(Cc1ccc(O)cc1)NC(=O)C(C)Oc1ccccc1 (configuration not stated) | -14.5% [at 57.5 µM] | –
44 | C/C(=N\N=C(N)N)c1ccc(Cl)cc1Cl | -11.9% [at 57.5 µM] | –
45 | Nc1nc(NCCCN2CCOCC2)nc(Nc2cccc(Cl)c2)c1[N+](=O)[O-] | -19.8% | –
46 | COc1cc2nc(N(C)C)nc(N)c2cc1OC | – | 25.1 µM (active)
47 | O=C(N/N=C/c1cc(Br)cc(Br)c1O)c1cccc(N2CCCC2=O)c1 | 22.1% | –
48 | Cc1ccc(C)c(/C=C/C(=O)c2ccccc(=O)c2O)c1 | – | 20 µM (active)
49 | O=c1c(Cc2ccccc2)c(O)nc2n1CCS2 | -7.62% [at 57.5 µM] | –
50 | CCCCCn1c(=O)c2ccccc2n2c(CCl)nnc12 | – | 14.1 µM (active)
51 | CCOC(=O)C1CCN(C(=O)c2c(C)oc3c2C(=O)c2ccccc2C3=O)CC1 | – | 15.8 µM (active)
52 | O=C(c1ccco1)N1CCN(c2ncnc3scc(-c4cccs4)c23)CC1 | -21.1% | –

Row | SMILES | activity change, negative = cytotoxicity | Potency
53 | O=C(Nc1cccc(Cl)c1)c1ccc2c(c1)SC1=NS(=O)(=O)CCN12 | -19.6% | –
54 | CC(=NNC(=O)c1ccncc1)c1ccc(O)cc1O | 19.1% [at 57.5 µM] | –
55 | CCN(CCCn1c(=S)[nH]c2ccc(N3CCOCC3)cc2c1=O)c1ccccc1 | 19.1% | –
56 | [O-][n+]1onc2c1CCc1c-2nn(-c2ccccc2Cl)[n+]1[O-] | – | 25.1 µM (active)
57 | Cn1c(/C=C/c2ccc(Cl)cc2Cl)c([N+](=O)[O-])c(=O)n(C)c1=O | – | 10 µM (active)
58 | O=C(CN1c2cccc3cccc(c23)S1(=O)=O)NCc1ccc(Cl)cc1 | 1.66% | –
59 | CC(C)=CCc1c(O)cc2oc3c(CC=C(C)C)c(O)c(O)c(CC=C(C)C)c3c(=O)c2c1O | -26.9% | –
60 | Cc1cc(N/N=C/c2ccc(O)cc2O)nc(-n2nc(C)cc2C)n1 | – | 10 µM (active)
61 | Cc1ccc2nc(N(CCCN(C)C)C(=O)c3ccc(S(=O)(=O)N4CCCCCC4)cc3)sc2c1 | -18.4% | –
62 | Cc1ccc(Cc2cnc(N3C(=N)SC(C)C3=O)s2)cc1 (configuration not stated) | -1.76% | –
63 | COc1ccc(O)c(/C=N/NC(=O)CCC(=O)Nc2cccc(C)c2)c1 | 16.1% [at 57.5 µM] | –
64 | COc1ccccc1-c1ccc2c(c1)C(C)(Cc1cccc(F)c1)C(=O)N2 (configuration not stated) | -19.4% [at 57.5 µM] | –
65 | COC(=O)c1c(NC(=O)/C=C/C(=O)O)sc(C)c1-c1ccc(C(C)C)cc1 | – | 20 µM (active)
66 | O=C(CSc1nnc(-c2ccc(Br)cc2)o1)Nc1cccc(C(=O)O)c1 | 24.3% [at 57.5 µM] | –
67 | COc1ccc(CNC(=O)Nc2nc(C(N)Cc3ccc(Cl)cc3)cs2)cc1 (configuration not stated) | – | 22.4 µM (active)
68 | C=CCc1cccc(CNc2nc3ccccc3n2C(C)C)c1O | -1.07% [at 57.5 µM] | –
69 | COc1ccc(-c2c[n+]3c(n2-c2ccc(C)cc2)CCCCC3)cc1 | – | 12.6 µM (active)
70 | CCN(CC)S(=O)(=O)c1ccc(N/N=C/c2cc(OC)ccc2O)nc1 | -22.1% | –
71 | N#C/C(=C\Nc1ccc2cn[nH]c2c1)c1nc(-c2ccc(Cl)cc2)cs1 | -21.2% | –
72 | CCCCn1c(SCC(=O)Nc2cc(C(F)(F)F)cc(C(F)(F)F)c2)nnc1C(CC)N(C)C (configuration not stated) | -18.5% | –
73 | Cc1ccc(C)c(CN2CCC(CNC(=O)Nc3ccc(C)c(C)c3)CC2)c1 | -10.6% [at 57.5 µM] | –
74 | N#Cc1nc(COc2ccc(-c3ccccc3)cc2)oc1NCc1cccnc1 | -12.5% | –
75 | COc1cc(Br)cc(/C=N/NC(=O)Cc2ccc(C(F)(F)F)cc2[N+](=O)[O-])c1O | -26.5% [at 57.5 µM] | –
76 | CCN1CC2=C(OC(N)=C(C#N)C2c2cccs2)/C(=C\c2cccs2)C1 (configuration not stated) | -7.9% | –
77 | NC(=O)c1cc([N+](=O)[O-])ccc1NCc1ccc(N)cc1 | – | 22.4 µM (active)
78 | COc1ccc(/C=C/C(=O)Nc2cccc(S(=O)(=O)N3CCCC3)c2)cc1OC | 17.8% | –

Row | SMILES | activity change, negative = cytotoxicity | Potency
79 | O=C(N/N=C/c1cc(Cl)ccc1O)c1ccccc1Br | 6.59% [at 57.5 µM] | –
80 | Cc1cc(C)c(C(O)c2ncc(-c3cccc4ccccc34)[nH]2)c(C)c1 (configuration not stated) | -7.88% | –
81 | O=C(CSc1nc2ncc(Cl)cc2[nH]1)Nc1cccc(F)c1 | -17.3% [at 57.5 µM] | –
82 | Cc1cccc(/C=N/NC(=O)c2cccc(Cl)c2)n1 | -7.6% | –
83 | COc1c(C)cccc1C(=O)Nc1ccc(N2CCN(C(=O)c3ccccc3C)CC2)cc1 | – | 31.6 µM (active)
84 | COc1ccc(NS(=O)(=O)c2ccc(C(=O)Nc3c(C)n(C)n(-c4ccccc4)c3=O)cc2)cc1 | 6.71% | –
85 | CN(C)CCC(c1ccc(Br)cc1)c1ccccn1 (configuration not stated) | -13.2% [at 57.5 µM] | –
86 | CN(Cc1ccccc1)C1=CC(=[N+]2CCCC2)CC(C)(C)C1 | -15.5% | –
87 | COc1cc(OC)cc(-c2cc3nc(C)c(CCC(=O)NCc4ccccc4)c(C)n3n2)c1 | 0.755% [at 57.5 µM] | –
88 | CCc1nc2ccc(C(=O)N(C)Cc3ccccc3)cn2c1N(C)Cc1ccc(OC)cc1 | -22.3% [at 57.5 µM] | –
89 | OC1(c2ccc(Br)cc2)CCNCC1 | -7.05% | –
90 | O=c1cc(-c2ccncc2)oc2c1ccc1ccccc12 | -29.1% [at 57.5 µM] | –
91 | CC(C)(C)c1ccc(Oc2ccc(N)cn2)cc1 | -8.75% [at 57.5 µM] | –
92 | CCN(CC)C(=O)C1=C(C)N(CCC2=CCCCC2)C(=O)C(CC(=O)NC(c2ccccc2)c2ccccc2)C1 (configuration not stated) | -26.1% | –
93 | CN(CC(=O)Nc1ccc(Cl)c(C(F)(F)F)c1)C(=O)c1cccnc1Sc1ccccc1 | 11.2% [at 57.5 µM] | –
94 | CCn1cc(C(=O)NCCCN2CCCC(C)C2)c(=O)c2cc(S(=O)(=O)N3CCc4ccccc4C3)ccc21 (configuration not stated) | -21.9% [at 57.5 µM] | –
95 | CCOc1ccc(NC(=O)Nc2nnc(CC(=O)NCc3ccccc3)s2)cc1 | -18.3% [at 57.5 µM] | –
96 | COc1ccc(N2C3=C(CC4=C2CC(C)(C)CC4=O)C(=O)CC(C)(C)C3)cc1 | -5% | –
97 | COc1ccc(C)cc1NC(=O)COC(=O)c1c(C)nn(-c2ccccc2)c1C | -23.2% [at 57.5 µM] | –
98 | Oc1c(C(Nc2ccccn2)c2cccnc2)cc(Cl)c2cccnc12 (configuration not stated) | 20.9% [at 57.5 µM] | –
99 | COc1cccc(CN2CCC2(C)C(=O)Nc2cccc3cccnc23)c1OC (configuration not stated) | -16.4% | –
100 | CCc1cc2c(N3CCN(c4nnc(CC)s4)CC3)ncnc2s1 | -8.2% | –
101 | CCOC(=O)c1c(C)sc2c1N(C(=O)CN(CC)CC)c1cc(Cl)ccc1S2 | – | 15.8 µM (active)
102 | Cc1ccc(CN(C)C(=O)CN2C(=O)NC(c3ccccc3)(c3ccccc3)C2=O)c(C)c1 | -27.6% | –
